In one experiment the target is Albumin (Bos taurus) (UniProt P02769). Nature of the experiment: compounds binding labelled BSA control protein – biochemical, small-molecule microarray, Alexa647 label, 635/667 nm fluorescence, artefact control for SMM control protein annotation, profiling panel (AID 1118).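 Note: score merges 667 nm emission intensity and signal-to-noise per printed compound spot.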 The note with it: BSA-A647 binding, fluorescence 635 nm, higher = more signal.
Experiment [1] in a line: probe aXIP binding to arrayed compounds – biochemical, NeuroSMM set, 635/667 nm fluorescence, primary screen (AID 1119).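 Note: probe is the protein aXip251-270 applied at 1 µg/mL to compound-printed slides; binding of probe to printed compounds measured as 667 nm fluorescence plus signal to noise.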 The note with it: small-molecule microarray, higher = more signal, called active from +8 up or from −8 down.
Experiment [2] in a line: probe aNOTCH3 binding on compound microarray – biochemical, small-molecule microarray, 635/667 nm fluorescence, primary screen (AID 1120).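 Note: probe is a biotin-tagged antibody raised against NOTCH3 rather than NOTCH3 protein; score merges spot fluorescence near 667 nm with spot signal to noise.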 The note with it: higher = more signal.
Experiment [3] is described as follows: probe aNOTCH2 binding on compound microarray – biochemical, small-molecule microarray, 635/667 nm fluorescence, primary screen (AID 1121).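 Note: score merges feature fluorescence read at 667 nm with its signal to noise.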 The note with it: higher = more signal.
Experiment [4] has as its target Carbonic anhydrase 2 (Homo sapiens) (UniProt P00918). Nature of the experiment: compounds binding carbonic anhydrase 2 – biochemical, small-molecule microarray, Alexa647-labelled CAII, profiling panel (AID 1122). The note with it: CAII-A647 binding fluorescence, higher = more signal.
Experiment [5] in a line: COS7 lysate on small-molecule microarray, probe aHis, 635 nm (AID 1123).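 Note: z-score combines 667nm fluorescence intensity with signal-to-noise per printed compound spot.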 The note with it: COS7 cell lysate, fluorescence, higher = more signal.
The nature of experiment [6]: probe aLAP1 signal on lysate-treated microarray – cell lysate, small-molecule microarray, COS7 lysate, primary screen (AID 1124).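 Note: lysate comes from COS7 cells expressing LAP1 and is applied at 0.3 µg/mL; score merges spot fluorescence near 667 nm with signal-to-noise over triplicate slides.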 The note with it: probe aLAP1, fluorescence, higher = more signal.
The next experiment deals with Sam68 (KHDRBS1). In words: compounds binding KHDRBS1 protein – biochemical, small-molecule microarray, 635 nm fluorescence, primary screen (AID 1125).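 Note: score merges 667 nm channel intensity with signal to noise over triplicate slides.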 The note with it: higher = more signal.
For experiment [7], the system named is Chordin-like protein 2 (CHRDL2). In words: compounds binding chordin-like 2 – biochemical, small-molecule microarray, 635 nm fluorescence, primary screen (AID 1126).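 Note: printed compound slides probed with Chrdl2 protein at 4 µg/mL for 1 h at 4 C; score merges 667 nm emission intensity with signal to noise over three replicate slides.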 The note with it: fluorescence 635 nm, higher = more signal.
In experiment [8] the target is Concanavalin-A (Canavalia ensiformis) (UniProt P02866). Nature of the experiment: compounds binding concanavalin A lectin – biochemical, small-molecule microarray, Alexa647 label, 635 nm, artefact control for SMM control protein annotation, primary screen (AID 1127).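 Note: z combines 667 nm emission intensity with signal-to-noise across three replicate slides.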 The note with it: ConA-A647 binding fluorescence, higher = more signal.
Sequence of Concanavalin-A (Canavalia ensiformis) (P02866 whole entry, looked up): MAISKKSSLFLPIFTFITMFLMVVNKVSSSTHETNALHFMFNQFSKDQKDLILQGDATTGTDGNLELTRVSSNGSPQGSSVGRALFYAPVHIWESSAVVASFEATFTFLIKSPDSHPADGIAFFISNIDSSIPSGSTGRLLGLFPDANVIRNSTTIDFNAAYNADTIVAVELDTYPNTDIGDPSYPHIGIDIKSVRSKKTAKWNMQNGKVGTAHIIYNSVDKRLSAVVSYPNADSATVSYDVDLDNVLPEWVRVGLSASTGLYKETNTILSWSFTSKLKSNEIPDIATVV
A short description of experiment [9]: compounds binding Alexa647 anti-His antibody – biochemical, small-molecule microarray, 635 nm fluorescence, artefact control for SMM control protein annotation, primary screen (AID 1128).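 Note: score merges feature fluorescence with signal-to-noise for each printed compound spot.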 The note with it: higher = more signal.
The subject of experiment [10] is Human papillomavirus type 1a E7 protein (residues 1-88). In words: HPV1a E7 small-molecule binders, primary screen, biochemical, small-molecule microarray, residues 1-88, 635 nm (AID 1129). The note with it: small-molecule microarray binding, fluorescence 635 nm; higher = more signal.
The target of experiment [11] is Focal adhesion kinase 1 (Homo sapiens) (UniProt Q05397). In words: PTK2 protein binding on printed compound slides – biochemical, small-molecule microarray, 635/667 nm fluorescence, BSA, DTT, primary screen (AID 1130).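 Note: composite of spot emission at 667 nm and signal to noise over triplicate slides.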 The note with it: 635 nm fluorescence, higher = more signal.
Sequence of Focal adhesion kinase 1 (Homo sapiens) (Q05397 whole entry, looked up): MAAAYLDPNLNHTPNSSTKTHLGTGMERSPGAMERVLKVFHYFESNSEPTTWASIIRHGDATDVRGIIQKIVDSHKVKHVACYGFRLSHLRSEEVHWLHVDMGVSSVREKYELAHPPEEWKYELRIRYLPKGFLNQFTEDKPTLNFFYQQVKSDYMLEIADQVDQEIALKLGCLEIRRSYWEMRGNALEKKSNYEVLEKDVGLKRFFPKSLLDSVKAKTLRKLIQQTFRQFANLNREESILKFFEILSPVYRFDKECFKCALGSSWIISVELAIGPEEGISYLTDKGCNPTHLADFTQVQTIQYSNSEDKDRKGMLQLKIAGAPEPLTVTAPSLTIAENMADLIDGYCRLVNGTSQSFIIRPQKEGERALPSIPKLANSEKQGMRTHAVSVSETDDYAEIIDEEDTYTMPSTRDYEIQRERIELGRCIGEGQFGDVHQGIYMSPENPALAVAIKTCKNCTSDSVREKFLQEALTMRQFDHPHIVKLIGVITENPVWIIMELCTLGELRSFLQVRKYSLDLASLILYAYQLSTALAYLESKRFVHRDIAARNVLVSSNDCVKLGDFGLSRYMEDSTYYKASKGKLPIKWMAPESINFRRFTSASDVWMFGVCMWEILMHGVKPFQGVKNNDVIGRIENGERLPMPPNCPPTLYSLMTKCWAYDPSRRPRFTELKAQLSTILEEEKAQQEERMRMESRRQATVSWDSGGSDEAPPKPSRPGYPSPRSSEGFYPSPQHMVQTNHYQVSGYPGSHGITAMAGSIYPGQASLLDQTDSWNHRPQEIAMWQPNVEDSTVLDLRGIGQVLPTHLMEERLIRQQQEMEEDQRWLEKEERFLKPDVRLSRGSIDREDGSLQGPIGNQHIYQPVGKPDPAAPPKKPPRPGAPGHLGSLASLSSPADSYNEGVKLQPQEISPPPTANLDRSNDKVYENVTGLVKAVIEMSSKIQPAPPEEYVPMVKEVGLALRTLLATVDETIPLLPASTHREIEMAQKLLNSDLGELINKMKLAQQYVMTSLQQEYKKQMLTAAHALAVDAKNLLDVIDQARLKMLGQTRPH
Experiment [12] relates to Fibrinogen (Alexa647-labelled). Nature of the experiment: Alexa647-fibrinogen binding to printed small molecules – biochemical, small-molecule microarray, 635/667 nm fluorescence, artefact control for SMM control-protein annotation, profiling panel (AID 1131).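 Note: z-score merges 667 nm fluorescence with per-spot signal-to-noise over triplicate slides.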 The note with it: fibrinogen-A647 binding fluorescence, higher = more signal.
The target in experiment [13] is Follistatin (Homo sapiens) (UniProt P19883). Nature of the experiment: FST protein binding to printed compounds – biochemical, small-molecule microarray, 635/667 nm fluorescence, primary screen (AID 1132). The note with it: 635 nm fluorescence, higher = more signal.
Sequence of Follistatin (Homo sapiens) (P19883 whole entry, looked up): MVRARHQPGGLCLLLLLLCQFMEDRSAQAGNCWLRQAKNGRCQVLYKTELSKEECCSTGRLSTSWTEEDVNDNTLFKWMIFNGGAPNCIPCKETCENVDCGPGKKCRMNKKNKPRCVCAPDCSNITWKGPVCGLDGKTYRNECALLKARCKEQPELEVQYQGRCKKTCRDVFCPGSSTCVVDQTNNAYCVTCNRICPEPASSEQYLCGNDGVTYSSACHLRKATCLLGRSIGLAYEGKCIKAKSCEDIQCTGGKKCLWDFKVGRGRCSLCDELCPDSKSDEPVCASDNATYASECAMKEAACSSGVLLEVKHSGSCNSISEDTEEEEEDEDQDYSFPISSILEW
For experiment [14], the target named is Fibroblast growth factor 2 (Homo sapiens) (UniProt P09038). Nature of the experiment: basic fibroblast growth factor binding to printed compounds – biochemical, small-molecule microarray, 635/667 nm fluorescence, primary screen (AID 1133). The note with it: FGF2, fluorescence 635/667, higher = more signal.
Sequence of Fibroblast growth factor 2 (Homo sapiens) (P09038 whole entry, looked up): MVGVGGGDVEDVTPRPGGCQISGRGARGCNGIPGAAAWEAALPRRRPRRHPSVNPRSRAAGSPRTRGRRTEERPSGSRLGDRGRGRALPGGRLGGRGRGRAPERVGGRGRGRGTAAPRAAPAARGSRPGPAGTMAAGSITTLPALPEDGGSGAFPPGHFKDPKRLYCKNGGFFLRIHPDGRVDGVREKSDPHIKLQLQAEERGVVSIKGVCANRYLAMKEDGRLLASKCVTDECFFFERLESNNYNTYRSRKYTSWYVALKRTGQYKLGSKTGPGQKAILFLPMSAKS
The nature of experiment [15]: JC-1 mitochondrial potential readout, lung cancer cells – cell-based, A549, JC-1 fluorescence, basal, 24 h, 100 nL, profiling panel (AID 1138).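 Note: A549 lung adenocarcinoma cells under basal conditions with no added stimulus; test concentration not given here.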 The note with it: higher = more signal.
The subject of another experiment is Lefty1. In words: Lefty1 protein binding to printed compounds – biochemical, small-molecule microarray, 635/667 nm fluorescence, primary screen (AID 1139). The note with it: fluorescence 635/667, higher = more signal.
Experiment [16] relates to wheat germ agglutinin (Triticum aestivum), Alexa647-labelled. Nature of the experiment: Alexa647-WGA lectin binding to printed small molecules – biochemical, small-molecule microarray, 635/667 nm fluorescence, artefact control for SMM control-protein annotation, profiling panel (AID 1140).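 Note: score merges 667 nm feature emission with signal to noise over triplicate slides.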 The note with it: WGA-A647 binding, 635 nm fluorescence, higher = more signal.
Experiment [17] deals with Luciferin 4-monooxygenase (Photinus pyralis) (UniProt P08659). In words: inhibition of purified Photinus pyralis luciferase – biochemical, luminescence, purified enzyme, 2006 set, primary screen (AID 1141).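 Note: cell-free assay with purified firefly luciferase at 100 ng per well in PBS; test concentration not given here.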 The note with it: purified firefly luciferase, SteadyGlo luminescence, 30 min; higher = more signal, called active from +8 up or from −8 down.
Sequence of Luciferin 4-monooxygenase (Photinus pyralis) (P08659 whole entry, looked up): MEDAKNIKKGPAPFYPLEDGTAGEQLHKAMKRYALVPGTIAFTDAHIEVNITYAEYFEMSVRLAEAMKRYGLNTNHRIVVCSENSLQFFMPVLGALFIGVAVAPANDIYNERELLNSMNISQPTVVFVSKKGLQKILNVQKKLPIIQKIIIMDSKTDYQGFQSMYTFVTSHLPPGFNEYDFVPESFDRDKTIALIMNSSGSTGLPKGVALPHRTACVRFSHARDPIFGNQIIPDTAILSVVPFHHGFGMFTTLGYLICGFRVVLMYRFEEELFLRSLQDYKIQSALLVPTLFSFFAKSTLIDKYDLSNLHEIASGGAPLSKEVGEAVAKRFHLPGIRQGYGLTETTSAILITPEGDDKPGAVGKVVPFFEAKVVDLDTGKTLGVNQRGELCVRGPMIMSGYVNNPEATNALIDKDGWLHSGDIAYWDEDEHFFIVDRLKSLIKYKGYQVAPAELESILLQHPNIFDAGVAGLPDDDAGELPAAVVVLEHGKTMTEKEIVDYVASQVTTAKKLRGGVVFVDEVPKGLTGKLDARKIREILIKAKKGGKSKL

Calls of active or inactive are those of the source.

Sequence of Albumin (Bos taurus) (P02769 whole entry, looked up): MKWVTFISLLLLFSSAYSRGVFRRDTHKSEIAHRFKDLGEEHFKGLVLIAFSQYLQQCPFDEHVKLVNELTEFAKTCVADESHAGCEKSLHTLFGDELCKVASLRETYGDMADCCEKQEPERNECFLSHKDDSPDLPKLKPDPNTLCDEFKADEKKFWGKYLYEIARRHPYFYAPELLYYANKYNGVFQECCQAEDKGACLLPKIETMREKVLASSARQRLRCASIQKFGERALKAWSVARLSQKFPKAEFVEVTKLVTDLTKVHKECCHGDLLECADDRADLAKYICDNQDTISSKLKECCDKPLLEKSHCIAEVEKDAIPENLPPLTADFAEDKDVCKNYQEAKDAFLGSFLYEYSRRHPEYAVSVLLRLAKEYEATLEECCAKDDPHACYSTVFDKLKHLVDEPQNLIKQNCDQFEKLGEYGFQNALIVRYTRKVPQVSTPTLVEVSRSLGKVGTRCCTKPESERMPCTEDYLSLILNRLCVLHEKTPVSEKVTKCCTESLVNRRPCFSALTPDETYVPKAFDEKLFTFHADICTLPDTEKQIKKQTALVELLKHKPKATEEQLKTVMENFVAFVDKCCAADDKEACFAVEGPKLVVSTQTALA

Take `CC(C)[C@H]1NC(=O)[C@@]23C(=O)N[C@@H](Cc4ccccc4)C2[C@H](C)[C@@]2(C)O[C@H]2C3/C=C/CCC/C=C/CNC(=O)[C@H](Cc2ccccc2)NC1=O` (stereo not given in full): the composite z-score in the experiment with Albumin (Bos taurus) is 0.347; in experiment [2], -0.213; in [3], -0.131; in [4], 0.427; in experiment [5], 0.892; in experiment [6], -0.0328. The composite z-score in the experiment with Sam68 (KHDRBS1) is 0.86; in [7], 0.213; in [8], -0.464; in experiment [9], 0.123; in experiment [10], 0.369; in [11], 0.205. Moreover, the composite z-score in experiment [12] is -0.684; in experiment [13], 0.283; in [14], -0.0659; in the experiment with Lefty1, 1.03; in experiment [16], -0.755. The composite Z-score in [1] is -0.0159 (inactive). In addition, the figures for the z-score in experiment [15] and in [17] were -0.69 and -0.388 (inactive), respectively.
For `COc1ccc([Si](C)(C)[C@H]2[C@H](CC(=O)N3Cc4ccccc4C[C@H]3CO)O[C@@]3(C(=O)N(Cc4ccc(N5C(=O)c6cccc7cccc5c67)cc4)c4ccccc43)[C@@H]2C)cc1`, the composite z-score was 0.502 with Albumin (Bos taurus); -0.0647 in experiment [2]; -0.207 in experiment [3]; 0.376 in experiment [4]; 0.822 in experiment [5]; 0.295 in [6]. The composite z-score in the experiment with Sam68 (KHDRBS1) stood at 1.3; in [7] it was 1.13; in experiment [8] it was 1.08; in experiment [9] it was 0.33; in experiment [10], 1.15; in experiment [11], 1.28. The composite z-score in [12] is 0.405; in experiment [13], 1.07; in experiment [14] it was 1.37; in the experiment on Lefty1, 1.01; in experiment [16], 0.237. In addition, the composite Z-score in [1] is 0.858 (inactive). In addition, the z-score was 1.34 in experiment [15] and 0.0376 (inactive) in experiment [17].
As to `CN1C(=O)C2C=CC(C(O)c3ccc(I)cc3)N(Nc3ccccc3)C2C1=O` (stereo not given), the composite z-score in the experiment with Albumin (Bos taurus) was 0.939; in experiment [2], 0.323; in experiment [3], -0.0389; in [4] it was 0.547; in [5], 1.91; in experiment [6] it was 0.595. Besides, the composite z-score with Sam68 (KHDRBS1) is 1.14; in experiment [7], 0.569; in experiment [8] it was 1.15; in experiment [9] it was 0.276; in experiment [10] it was 1.22; in [11] it was -0.161. For the same molecule, the composite z-score was 1.02 in experiment [12]; 1.19 in experiment [13]; 0.979 in [14]; 0.465 in the experiment with Lefty1; 0.86 in experiment [16]. For the same molecule, the composite Z-score in experiment [1] was 0.412 (inactive). The z-score was 0.255 in experiment [15] and -0.431 (inactive) in [17].
On to `O=C1OCCC=C[C@H]2OC34C=CCN(c5ccc(Cl)cc5)C(=O)[C@H]3N(CCCCCCO)C(=O)[C@@H]4C12` (stereo not given in full), for which the composite z-score is -0.418 in the experiment with Albumin (Bos taurus); -0.122 in experiment [2]; -0.218 in experiment [3]; 0.802 in [4]; -0.328 in experiment [5]; -0.256 in [6]. In addition, the composite z-score in the experiment on Sam68 (KHDRBS1) is -0.156; in experiment [7] it was -1.16; in experiment [8] it was -0.941; in experiment [9], -0.6; in experiment [10] it was -0.611; in [11] it was -0.469. For the same molecule, the composite z-score is -1.17 in experiment [12]; -0.841 in experiment [13]; -1.12 in experiment [14]; -0.831 with Lefty1; -0.533 in [16]. Further, the composite Z-score in experiment [1] was 0.318 (inactive). Moreover, the z-score in experiment [15] is 2.21; in experiment [17] it was -1.65 (inactive).
For `C=CC1c2cc(O)c(OC)cc2CCN1Cc1ccc([N+](=O)[O-])o1` (stereo not given), the composite z-score with Albumin (Bos taurus) was 0.576; in experiment [2], 0.136; in experiment [3], -0.0708; in experiment [4], 0.847; in [5], 2.05; in experiment [6], 1.1. Also, the composite z-score with Sam68 (KHDRBS1) is 0.358; in experiment [7], -0.807; in [8] it was 0.103; in experiment [9], 3; in experiment [10], -0.354; in experiment [11] it was -0.426. Further, the composite z-score is 0.66 in [12]; 0.138 in [13]; -0.0471 in experiment [14]; -0.807 with Lefty1; 1.39 in experiment [16]. In addition, the composite Z-score in experiment [1] was 0.402 (inactive). Besides, the z-score was 1.3 in experiment [15] and -1.6 (inactive) in experiment [17].
